Measurements: PubChem BioAssay (NCI)
The panel holds about 79,000 compounds, 15% with a hit somewhere; the sample as a whole holds those more often. Active and inactive are the calls of the source. Rule as the data show it: active = growth inhibition above about 70%; inactive = the rest.

Tests used:
[1] = NCI Yeast Anticancer Drug Screen. Data for the wt1 strain (AID 149);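 also: 0% = growth of vehicle-treated wt1 cultures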; details: S. cerevisiae wt1 strain (SPY 50644) growth inhibition, active compounds read high
In short: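 Yeast wt1 strain exposed to compounds; growth inhibition measured relative to vehicle-treated controls.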

[2] = NCI Yeast Anticancer Drug Screen. Data for the rad50EPP+ strain (AID 151);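 also: 0% = growth of vehicle-treated control cultures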; details: S. cerevisiae rad50 mutant strain, active compounds read high
In short: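 One strain with a rad50 alteration (rad50EPP+) was compound-treated, its growth then compared to that of vehicle controls.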

[3] = NCI Yeast Anticancer Drug Screen. Data for the mgt1 strain (AID 153); details: S. cerevisiae mgt1 mutant growth inhibition, active compounds read high
In short: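 After exposure of the mgt1 yeast mutant to compound, growth was measured and reported as inhibition compared with vehicle controls.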

[4] = NCI Yeast Anticancer Drug Screen. Data for the rad50 strain (AID 155);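 also: 0% = growth of vehicle-only cultures of the same strain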; details: S. cerevisiae rad50 strain growth inhibition, active compounds read high
In short: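 Yeast carrying a defined DNA repair defect were exposed to test compounds, and growth was compared with vehicle-treated controls to give percent inhibition.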

[5] = NCI Yeast Anticancer Drug Screen. Data for the mec2-1 strain (AID 157); details: S. cerevisiae mec2-1 strain, active compounds read high
In short: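 Test agents were screened against the mec2-1 yeast strain, with defined DNA repair or cell cycle alteration. Growth was scored as inhibition against vehicle-only controls.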

[6] = NCI Yeast Anticancer Drug Screen. Data for the rad14 strain (AID 159);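 also: 0% = growth of vehicle-treated control cultures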; details: S. cerevisiae rad14 strain growth inhibition, active compounds read high
In short: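 Yeast cells carrying a defined DNA-repair defect were exposed to compounds, and growth inhibition was calculated relative to vehicle-treated control cultures.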

[7] = NCI Yeast Anticancer Drug Screen. Data for the sgs1 mgt1 strain (AID 161);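 also: 0% = growth of cultures given vehicle only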; details: S. cerevisiae sgs1 mgt1 strain, active compounds read high
In short: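 Test agents were incubated with a DNA-repair-mutant yeast strain. Growth was then read and compared against vehicle-treated controls.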

[8] = NCI Yeast Anticancer Drug Screen. Data for the CLN2oe strain (AID 163);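 also: 0% = growth of vehicle-only control cultures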; details: S. cerevisiae CLN2oe strain, active compounds read high
In short: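 Here, growth inhibition in a cell-cycle-altered yeast strain after compound exposure was quantified against vehicle control growth.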

[9] = NCI Yeast Anticancer Drug Screen. Data for the cln2 rad14 strain (AID 165);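 also: 0% = growth equal to vehicle treated cultures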; details: S. cerevisiae cln2 rad14 strain, active compounds read high
In short: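 Growth of compound-exposed yeast (cln2 rad14 genotype) measured and expressed as inhibition relative to vehicle.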

[10] = NCI Yeast Anticancer Drug Screen. Data for the bub3 strain (AID 167); details: S. cerevisiae bub3 mutant strain, active compounds read high
In short: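 Compounds were applied to a genetically altered yeast strain carrying a cell-cycle control defect. Growth inhibition was scored against vehicle-treated controls.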

[11] = NCI Yeast Anticancer Drug Screen. Data for the wt2 strain (AID 169);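 also: 0% = growth of vehicle-treated yeast cultures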; details: S. cerevisiae wt2 strain growth inhibition, active compounds read high
In short: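 Genetically defined yeast strains from a DNA-repair/cell-cycle panel were used. Compound-exposed yeast growth was measured, and the inhibition was calculated relative to vehicle treatment.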

[12] = NCI Yeast Anticancer Drug Screen. Data for the mlh1 strain (AID 171);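 also: 0% = growth of vehicle-treated control cultures of the same strain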; details: S. cerevisiae mlh1 strain growth inhibition, active compounds read high
In short: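 Here the genetically defined yeast mutant is grown with each compound, and the extent to which its growth falls below that of vehicle-exposed cells is reported.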

[13] = NCI Yeast Anticancer Drug Screen. Data for the mlh1 rad18 strain (AID 175); details: S. cerevisiae mlh1 rad18 strain growth inhibition, active compounds read high
In short: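 In this whole-cell yeast screen, a strain with altered DNA damage repair is challenged with compound, and its growth is measured against matched vehicle-treated controls.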

[14] = NCI Yeast Anticancer Drug Screen. Data for the rad18 strain (AID 177); details: S. cerevisiae rad18 mutant growth inhibition, active compounds read high
In short: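 Screen uses a yeast strain with a defined lesion in DNA damage repair; compound effect is read as loss of growth compared to untreated vehicle cultures.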

[15] = NCI Yeast Anticancer Drug Screen. Data for the sgs1 strain (AID 173);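 also: 0% = growth of vehicle-only control cultures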; details: S. cerevisiae sgs1 mutant, active compounds read high
In short: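 Relative growth inhibition, referenced to vehicle, was determined in a yeast strain with a defined alteration affecting DNA damage repair or cell cycle control after compound exposure.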

[16] = at 5.0 µM (retest, dose inferred, filed as 0.5)
[17] = at 50.0 µM (retest, dose inferred, filed as 5.0)

Measured: growth inhibition

O=C(Cc1ccccc1)NNc1nc(NNC(=O)c2ccncc2)nc(Nc2ccc([N+](=O)[O-])cc2)n1
inactive: [1]; at 1.2 µM -81% | [1]; at 3.7 µM 3% | [1]; at 11.0 µM 12% | [1]; at 33.0 µM 19% | [1]; at 100.0 µM 17% | [2]; at 1.2 µM 4% | [2]; at 3.7 µM 10% | [2]; at 11.0 µM 11% | [2]; at 33.0 µM 11% | [2]; at 100.0 µM -3% | [3]; at 1.2 µM 4% | [3]; at 3.7 µM 13% | [3]; at 11.0 µM 52% | [3]; at 33.0 µM 62% | [3]; at 100.0 µM 56% | [4]; at 1.2 µM 2% | [4]; at 3.7 µM 9% | [4]; [16] 8% | [4]; at 11.0 µM 21% | [4]; at 33.0 µM 25% | [4]; [17] 54% | [4]; at 100.0 µM 21% | [5]; at 1.2 µM 3% | [5]; at 3.7 µM 9% | [5]; [16] 3% | [5]; at 11.0 µM 27% | [5]; at 33.0 µM 34% | [5]; [17] 18% | [5]; at 50.0 µM 47% | [5]; at 100.0 µM 23% | [6]; at 1.2 µM -3% | [6]; at 3.7 µM 2% | [6]; at 11.0 µM 12% | [6]; at 33.0 µM 14% | [6]; at 100.0 µM 11% | [7]; [16] 0% | [7]; [17] 41% | [8]; at 1.2 µM -8% | [8]; at 3.7 µM -4% | [8]; at 11.0 µM 8% | [8]; at 33.0 µM 11% | [8]; at 100.0 µM 7% | [9]; [16] 42% | [9]; [17] 3% | [9]; at 50.0 µM 64.3% | [10]; at 1.2 µM -2% | [10]; at 3.7 µM -4% | [10]; [16] 6% | [10]; at 11.0 µM 11% | [10]; at 33.0 µM 17% | [10]; [17] 40% | [10]; at 100.0 µM 15% | [11]; at 1.2 µM -3% | [11]; at 3.7 µM 10% | [11]; at 11.0 µM 41% | [11]; at 33.0 µM 57% | [11]; at 100.0 µM 61% | [12]; at 1.2 µM -3% | [12]; at 3.7 µM 8% | [12]; at 11.0 µM 42% | [12]; at 33.0 µM 58% | [12]; at 100.0 µM 55% | [13]; [16] 7% | [13]; [17] 36% | [14]; at 1.2 µM 9% | [14]; at 3.7 µM 26% | [14]; at 11.0 µM 50% | [14]; at 33.0 µM 57% | [14]; at 100.0 µM 49%
active: [4]; at 50.0 µM 71.5% | [7]; at 50.0 µM 87.3% | [10]; at 50.0 µM 77.7% | [13]; at 50.0 µM 86.2%

COc1ccccc1/C=C\C(=O)C1COCN1 (stereo unspecified)
active: [1]; at 100.0 µM 99% | [2]; at 33.0 µM 73% | [2]; at 100.0 µM 92% | [3]; at 100.0 µM 99% | [4]; at 33.0 µM 95% | [4]; [17] 82% | [4]; at 50.0 µM 97.2% | [4]; at 100.0 µM 98% | [5]; at 50.0 µM 98.7% | [5]; at 100.0 µM 99% | [6]; at 100.0 µM 99% | [7]; [17] 75% | [7]; at 50.0 µM 84.7% | [8]; at 100.0 µM 98% | [10]; at 50.0 µM 97.3% | [10]; at 100.0 µM 99% | [11]; at 100.0 µM 99% | [12]; at 33.0 µM 83% | [12]; at 100.0 µM 99% | [15]; at 33.0 µM 92% | [15]; at 100.0 µM 99% | [13]; [17] 82% | [13]; at 50.0 µM 99.1%
inactive: [1]; at 1.2 µM -4% | [1]; at 3.7 µM -4% | [1]; at 11.0 µM -7% | [1]; at 33.0 µM 19% | [2]; at 1.2 µM 11% | [2]; at 3.7 µM 20% | [2]; at 11.0 µM 42% | [3]; at 1.2 µM -1% | [3]; at 3.7 µM -2% | [3]; at 11.0 µM -2% | [3]; at 33.0 µM 53% | [4]; at 1.2 µM 9% | [4]; at 3.7 µM 6% | [4]; [16] -141% | [4]; at 11.0 µM 12% | [5]; at 1.2 µM 4% | [5]; at 3.7 µM 5% | [5]; [16] -49% | [5]; at 11.0 µM 12% | [5]; at 33.0 µM 38% | [5]; [17] 28% | [6]; at 1.2 µM 0% | [6]; at 3.7 µM -1% | [6]; at 11.0 µM 9% | [6]; at 33.0 µM 38% | [7]; [16] -63% | [8]; at 1.2 µM 2% | [8]; at 3.7 µM 1% | [8]; at 11.0 µM 1% | [8]; at 33.0 µM 13% | [9]; [16] -57% | [9]; [17] -60% | [9]; at 50.0 µM 7.45% | [10]; at 1.2 µM 0% | [10]; at 3.7 µM 9% | [10]; [16] -53% | [10]; at 11.0 µM 18% | [10]; at 33.0 µM 69% | [10]; [17] 69% | [11]; at 1.2 µM 2% | [11]; at 3.7 µM 1% | [11]; at 11.0 µM 0% | [11]; at 33.0 µM 37% | [12]; at 1.2 µM 9% | [12]; at 3.7 µM 2% | [12]; at 11.0 µM 12% | [15]; at 1.2 µM 1% | [15]; at 3.7 µM 2% | [15]; at 11.0 µM 18% | [13]; [16] -122%

CCOP(=O)(OCC)/C(C#N)=C/c1cccc(Oc2ccccc2)c1
active: [1]; at 33.0 µM 96% | [1]; at 100.0 µM 97% | [3]; at 33.0 µM 95% | [3]; at 100.0 µM 96% | [4]; at 33.0 µM 96% | [4]; [17] 96% | [4]; at 50.0 µM 90.2% | [4]; at 100.0 µM 96% | [5]; at 33.0 µM 97% | [5]; [17] 98% | [5]; at 50.0 µM 93.5% | [5]; at 100.0 µM 98% | [6]; at 33.0 µM 94% | [6]; at 100.0 µM 96% | [7]; [17] 96% | [7]; at 50.0 µM 91.2% | [8]; at 33.0 µM 97% | [8]; at 100.0 µM 97% | [9]; [17] 97% | [9]; at 50.0 µM 90.5% | [10]; at 33.0 µM 97% | [10]; [17] 95% | [10]; at 50.0 µM 90.3% | [10]; at 100.0 µM 97% | [11]; at 33.0 µM 96% | [11]; at 100.0 µM 97%
inactive: [1]; at 1.2 µM -13% | [1]; at 3.7 µM -26% | [1]; at 11.0 µM 56% | [2]; at 1.2 µM 0% | [2]; at 3.7 µM -7% | [2]; at 11.0 µM 7% | [2]; at 33.0 µM 7% | [2]; at 100.0 µM 62% | [3]; at 1.2 µM -32% | [3]; at 3.7 µM -40% | [3]; at 11.0 µM 28% | [4]; at 1.2 µM -30% | [4]; at 3.7 µM -30% | [4]; [16] 2% | [4]; at 11.0 µM 42% | [5]; at 1.2 µM -8% | [5]; at 3.7 µM 1% | [5]; [16] -7% | [5]; at 11.0 µM 45% | [6]; at 1.2 µM -40% | [6]; at 3.7 µM -39% | [6]; at 11.0 µM 35% | [7]; [16] 1% | [8]; at 1.2 µM -12% | [8]; at 3.7 µM -23% | [8]; at 11.0 µM 42% | [9]; [16] -4% | [10]; at 1.2 µM -11% | [10]; at 3.7 µM -19% | [10]; [16] 22% | [10]; at 11.0 µM 41% | [11]; at 1.2 µM 1% | [11]; at 3.7 µM 1% | [11]; at 11.0 µM 38%
